Measurements published in PubChem BioAssay (NCI).
About 79,000 compounds went through this panel and 15% of them were active in at least one assay; those are over-represented in the sample as a whole. No stated cut-off is given here; in the data, active means growth inhibition above about 70%; inactive means the rest.

Tests used:
[1] = NCI Yeast Anticancer Drug Screen. Data for the rad50 strain (AID 155);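 further: 0% = growth of vehicle-only cultures of the same strain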; settings: S. cerevisiae rad50 strain growth inhibition; at 50.0 µM; hits give high values
Outline: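 Vehicle-treated cultures provide the reference for the growth inhibition reported for compound-exposed, repair-deficient yeast.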

[2] = NCI Yeast Anticancer Drug Screen. Data for the mec2-1 strain (AID 157); settings: S. cerevisiae mec2-1 strain, at 50.0 µM, hits give high values
Outline: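 Strain: mec2-1 (DNA repair/cell cycle alteration). Compound exposure, then growth measured; inhibition expressed relative to vehicle.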

[3] = NCI Yeast Anticancer Drug Screen. Data for the sgs1 mgt1 strain (AID 161);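 further: 0% = growth of cultures given vehicle only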; settings: S. cerevisiae sgs1 mgt1 strain, at 50.0 µM, hits give high values
Outline: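 Inhibition of yeast growth, normalised to vehicle-treated controls, is reported for a strain bearing genetic alterations in DNA damage repair.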

[4] = NCI Yeast Anticancer Drug Screen. Data for the cln2 rad14 strain (AID 165);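 further: 0% = growth equal to vehicle treated cultures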; settings: S. cerevisiae cln2 rad14 strain, at 50.0 µM, hits give high values
Outline: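 Compounds are applied to the cln2 rad14 yeast strain, and growth is then compared with that of vehicle-treated cultures to give inhibition.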

[5] = NCI Yeast Anticancer Drug Screen. Data for the bub3 strain (AID 167); settings: S. cerevisiae bub3 mutant strain, at 50.0 µM, hits give high values
Outline: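 Mutant yeast screening strain plus compound; vehicle-treated cultures serve as the 0% inhibition reference.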

[6] = NCI Yeast Anticancer Drug Screen. Data for the mlh1 rad18 strain (AID 175); settings: S. cerevisiae mlh1 rad18 strain growth inhibition; at 50.0 µM; hits give high values
Outline: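 Read-out is yeast growth inhibition, calculated against vehicle-only controls. The compound was applied to a strain engineered with DNA damage repair alterations.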

Measured: growth inhibition

CC(=O)CC(C)=Nc1ccc([N+](=O)[O-])cc1
inactive: [1] 1.75% | [2] -3.9% | [3] -6.7% | [4] -34.5% | [5] -16.6% | [6] 2.3%

Cc1ccc(S(=O)(=O)c2c(N)c3nc4ccccc4n3c3nc4ccccc4nc23)cc1
inactive: [1] 21.4% | [2] -10.3% | [3] -5.2% | [4] 25.7% | [5] -0.45% | [6] 13.1%

Cc1cc(N(CCC#N)CCC#N)ccc1/C=C1/N=C(c2ccccc2)N(N)C1=O
inactive: [1] -2.55% | [2] 13.2% | [3] 9.9% | [4] 2.7% | [5] 5.15% | [6] -3.3%

CC(C)(C(N)=O)c1ccccc1
inactive: [1] -28.1% | [2] -3.85% | [3] 16.6% | [4] -28.4% | [5] -1.55% | [6] -5.05%

O=P(CCC(F)(F)C(F)(F)C(F)(F)C(F)(F)C(F)(F)C(F)(F)C(F)(F)F)(N1CC1)N1CC1
inactive: [1] 25.4% | [2] -1.9% | [3] 8.15% | [4] -9.75% | [5] -1.2% | [6] 1.95%

COc1ccc(CCNCCCC2c3ccccc3-c3ccccc32)cc1OC
inactive: [1] 28.8% | [2] -3.4% | [3] 6.55% | [4] 12.5% | [5] -19.1% | [6] -34.1%

c1nnco1
inactive: [1] -4.2% | [2] 0.75% | [3] -2.5% | [4] 5.5% | [5] 6.85% | [6] -18.2%

O=C(Nc1cc(Cl)c(Cl)cc1Cl)OCc1ccc2c(c1)OCO2
inactive: [1] -12.1% | [2] -32.3% | [3] -14.4% | [4] 6.25% | [5] -25.2% | [6] -14.6%

O=C(O)C1=CC(c2ccccc2O)=NCCN1
inactive: [1] -20.8% | [2] -0.75% | [3] 0.7% | [4] -34.6% | [5] -4.1% | [6] 3.6%

Cc1ccn2c(-c3ccccc3)nnc2c1
inactive: [1] -23.6% | [2] -17.7% | [3] -14.6% | [4] -11.8% | [5] -18.1% | [6] -16%

O=C1NC(Cc2ccc(O)cc2)C(=O)N1c1ccccc1O (configuration not stated)
inactive: [1] 2.5% | [2] 0.95% | [3] 5.35% | [4] 2.5% | [5] -6.9% | [6] 3.5%

NCCCN(CCO)CCO
inactive: [1] -42.5% | [2] -3.1% | [3] -27.9% | [4] -31.9% | [5] -28.5% | [6] -20.4%

OCCN(CCO)c1nc(N(CCO)CCO)nc(N(CCO)CCO)n1
inactive: [1] 19.8% | [2] 16.4% | [3] 20.2% | [4] 31.5% | [5] 17.2% | [6] 19.6%

O=[N+]([O-])c1cc(F)ccc1-c1ccc(F)cc1
inactive: [1] 2.35% | [2] -4.85% | [3] 0.7% | [4] -20.7% | [5] 2.8% | [6] 20.4%

Cc1ccc(/S(Cc2ccccc2)=N\S(=O)(=O)c2ccc(C)cc2)cc1 (configuration not stated)
inactive: [1] -40.2% | [2] -36% | [3] -60.9% | [4] -13.3% | [5] -27.8% | [6] -33.1%

Cc1cc(Cl)c(Cl)cc1NC(=O)c1ccc(Cl)c(Cl)c1
inactive: [1] 5.15% | [2] 23.4% | [3] 9.9% | [4] -3.25% | [5] 45.1% | [6] 5.2%

Cc1ccc(N2CCN(CCC(=O)O)CC2)cc1
inactive: [1] -1.15% | [2] 8.8% | [3] 0.75% | [4] -3.85% | [5] -41.6% | [6] 22.4%

C=CCc1cccc(C)c1O
inactive: [1] 18.9% | [2] -16.1% | [3] 20.4% | [4] 13.6% | [5] -2.6% | [6] 20.3%

CC(=O)/C(=C\c1ccccc1F)C(=O)CCN(C)C
inactive: [1] 7.95% | [2] 6.55% | [3] 8.05% | [4] 12.2% | [5] 13.6% | [6] 28.3%

COC(=O)C(N)Cc1ccc(OC)cc1 (configuration not stated)
inactive: [1] -4.95% | [2] -9.25% | [3] 8.1% | [4] -1.95% | [5] 7.6% | [6] 3.75%

CC(C)=CCC\C(C)=C/C=C/C(C)=C\C=C\C(C)=C/C=C/C=C(C)\C=C\C=C(C)/C=C/C=C(/C)CCC=C(C)C
inactive: [1] 7.15% | [2] -30.8% | [3] -29% | [4] 30.9% | [5] -30.6% | [6] 20.2%

O=C1c2ccccc2CCC12OC2c1ccncc1 (configuration not stated)
inactive: [1] 12.1% | [2] 27.1% | [3] 25% | [4] 6.75% | [5] 39.4% | [6] 29.6%

CC1(C)c2ccccc2-c2nc3ccccc3nc2C1O (configuration not stated)
inactive: [1] 4.65% | [2] 18.8% | [3] -8% | [4] -14% | [5] 1.95% | [6] -9.7%

O=C(O)C(O)C(O)C(O)C(O)C(=O)O.[NH-]C1CCCCC1[NH-].[Pt+2] (configuration not stated)
inactive: [1] 8.15% | [2] -3.25% | [3] -1.55% | [4] 12.9% | [5] 8.25% | [6] 6.75%

COC(=O)C1=C(C(=O)OC)SC(=CC#CC=C2SC(C(=O)OC)=C(C(=O)OC)S2)S1
inactive: [1] 9.5% | [2] -3.35% | [3] 9.45% | [4] -59.7% | [5] -12.8% | [6] 1.6%

C#CC(C)(C)OC(=O)Nc1ccc(Cl)cc1
inactive: [1] 27.4% | [2] 16.2% | [3] -0.35% | [4] -44.2% | [5] 7.9% | [6] 13.1%

O=C(O)C(=O)O.[NH-]CC(O)CN(CC(O)CO)c1ccccc1.[Pt+2] (configuration not stated)
inactive: [1] 23.2% | [2] 1.35% | [3] 6.85% | [4] 21.7% | [5] -1.45% | [6] 11.1%

CN(C)OC(=O)Nc1cccc([N+](=O)[O-])c1
inactive: [1] 19.1% | [2] 13.3% | [3] 14.1% | [4] -82.8% | [5] 4.8% | [6] -2.6%

COC(=O)c1cc(NS(=O)(=O)c2ccc(N)cc2)cc(C(=O)OC)c1
inactive: [1] -12.6% | [2] -24.2% | [3] -7.5% | [4] 4.7% | [5] -14.8% | [6] -24.6%

Nc1nc(NCc2ccccc2)cc(=O)[nH]1
inactive: [1] 3.35% | [2] -20.8% | [3] -5.25% | [4] -0.4% | [5] -20.8% | [6] -2.75%

NC(=S)N/N=C/C=C/c1ccco1
inactive: [1] 8.9% | [2] 0.25% | [3] 30.6% | [4] -41.5% | [5] 20.3% | [6] 52%

O=C1c2c(-c3ccccc3)ccc(-c3ccccc3)c2C(=O)c2c(-c3ccccc3)ccc(-c3ccccc3)c21
inactive: [1] -4.4% | [2] -3.4% | [3] 2.3% | [4] -6.8% | [5] -2.6% | [6] -13.6%

N#CCC(=O)NCCc1c[nH]c2ccccc12
inactive: [1] -18.1% | [2] 0.2% | [3] -14.7% | [4] -32.8% | [5] -6.1% | [6] -27.8%

O=C1NN=CN2C(=O)CCC12 (configuration not stated)
inactive: [1] 26.4% | [2] 3.45% | [3] 14.3% | [4] 4.15% | [5] 14.4% | [6] -3.4%

COC(=O)C12C3C4C1C1C2C3C41C(=O)OC(C)(C)C (configuration not stated)
inactive: [1] 18% | [2] 1.35% | [3] 9.2% | [4] 4.5% | [5] 23.9% | [6] 15.2%

CN(CC(=O)NC(=O)c1ccccc1)c1ccccc1
inactive: [1] 4% | [2] -2% | [3] 8.85% | [4] -0.75% | [5] 11% | [6] 3.2%

O=C(O)COc1cc(Cl)cc(F)c1Cl
inactive: [1] -23.6% | [2] 4.1% | [3] -9.4% | [4] -33.2% | [5] -7.85% | [6] -2.55%

NC(=O)CCCC(C(N)=O)(c1ccccc1)c1ccccc1
inactive: [1] 9.2% | [2] 13.3% | [3] 3.25% | [4] -11.2% | [5] -7.15% | [6] -3.9%

CCOC(=O)/C=C/SCCCC(=O)O
inactive: [1] 1.5% | [2] -1.5% | [3] 0.25% | [4] -22.8% | [5] -4.55% | [6] 42.2%

Cc1cc2c(c3c1C(=O)CC3)CCCC2(C)C
inactive: [1] 9.3% | [2] 3.9% | [3] 2.75% | [4] -6.2% | [5] 2.15% | [6] -1.8%

CCCCCCCI
inactive: [1] -8.9% | [2] 20.9% | [3] 6.9% | [4] -21.6% | [5] 1.65% | [6] 23.8%

CCO/C=N/c1oc(-c2ccccc2)nc1C#N
inactive: [1] 4.6% | [2] 4.95% | [3] -4.85% | [4] -38.1% | [5] -12.1% | [6] 1.1%
